Results filed as inconclusive are left out. The source made the active and inactive calls. The call rests on the fitted dose curve; in most records, active means well fitted curve in the direction sought with a large enough effect; inconclusive means small, poorly fitted or top-dose-only effect, or another doubt; inactive means no such curve, though single readings can be large; an effect the other way counts as inactive or inconclusive.

The values that follow come from PubChem BioAssay (NCATS).

Experiment [1] can be described thus: qHTS of pediatric cancer cell lines to identify multiple opportunities for drug repurposing: Primary screen for Saos-2 cells (AID 1347097). Further: nearly all actives have a fitted effect of over 40% in size. Further: potency means the concentration at half of the fitted maximal effect. The method, boiled down: (§1)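 Readout: CellTiter-Glo luminescence, 48 h treatment. Controls DMSO (neutral) and bortezomib 2.3 µM final (positive). Potency and efficacy taken from primary-screen concentration-response curves.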
On the technique in general: qHTS replaces the single test concentration by a dilution series.

Experiment [2] can be described thus: qHTS of pediatric cancer cell lines to identify multiple opportunities for drug repurposing: Primary screen for SK-N-SH cells (AID 1347098). Further: nearly all actives have a fitted effect of over 65% in size. Further: potency means the concentration at half of the fitted maximal effect. The method, boiled down:
(§2)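 Cells (500-1,000/well) rested 5 h, then received compounds for 48 h; metabolically active cells were measured by CellTiter-Glo luminescence. Final concentrations spanned up to 46 µM (MIPE, 11-point) or 0.59 nM-46 µM (NPC, 8-point) in primary screens, 11-point in follow-ups.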

The nature of experiment [3]: qHTS of pediatric cancer cell lines to identify multiple opportunities for drug repurposing: Primary screen for NB1643 cells (AID 1347099). Further: nearly all actives have a fitted effect of over 50% in size. Further: potency means the concentration at half of the fitted maximal effect. The method, boiled down:
as §1

The nature of experiment [4]: qHTS of pediatric cancer cell lines to identify multiple opportunities for drug repurposing: Primary screen for LAN-5 cells (AID 1347100). Further: potency means the concentration at half of the fitted maximal effect. The method, boiled down:
(§3)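 Cells (500-1,000/well) in growth media were settled 5 h at 37 degrees C, then given compounds for 48 h. Viability was read as CellTiter-Glo luminescence. Primary runs used MIPE at 11 points (0.78 nM-46 µM) and NPC at 8 points (0.59 nM-46 µM); follow-ups used 11 points.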

A short description of experiment [5]: qHTS of pediatric cancer cell lines to identify multiple opportunities for drug repurposing: Primary screen for BT-12 cells (AID 1347101). Further: nearly all actives have a fitted effect of over 25% in size. Further: potency means the concentration at half of the fitted maximal effect. In a few lines: as §2
The nature of experiment [6]: qHTS of pediatric cancer cell lines to identify multiple opportunities for drug repurposing: Primary screen for Rh18 cells (AID 1347102). Further: nearly all actives have a fitted effect of over 65% in size. Further: potency means the concentration at half of the fitted maximal effect. The method, boiled down: as §3
Experiment [7] in a line: qHTS of pediatric cancer cell lines to identify multiple opportunities for drug repurposing: Primary screen for RD cells (AID 1347104). Further: nearly all actives have a fitted effect of over 55% in size. Further: potency means the concentration at half of the fitted maximal effect. In a few lines:
as §1

Experiment [8] in a line: qHTS of pediatric cancer cell lines to identify multiple opportunities for drug repurposing: Primary screen for MG 63 (6-TG R) cells (AID 1347105). Further: nearly all actives have a fitted effect of over 50% in size. Further: potency means the concentration at half of the fitted maximal effect. The method, boiled down:
as §1

A short description of experiment [9]: qHTS of pediatric cancer cell lines to identify multiple opportunities for drug repurposing: Primary screen for control Hh wild type fibroblast cells (AID 1347106).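 Further: series mostly up to about 46 µM; a drop in luminescence marks cytotoxicity and a rise apparent proliferation; nearly all actives have a fitted effect of over 55% in size.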 In a few lines: as §3
Experiment [10] can be described thus: qHTS of pediatric cancer cell lines to identify multiple opportunities for drug repurposing: Primary screen for Rh30 cells (AID 1347107). Further: nearly all actives have a fitted effect of over 75% in size. Further: potency means the concentration at half of the fitted maximal effect. The method, boiled down:
as §3

The nature of experiment [11]: qHTS of pediatric cancer cell lines to identify multiple opportunities for drug repurposing: Primary screen for Rh41 cells (AID 1347108). Further: nearly all actives have a fitted effect of over 70% in size. Further: potency means the concentration at half of the fitted maximal effect. In a few lines:
as §1

The nature of experiment [12]: qHTS of pediatric cancer cell lines to identify multiple opportunities for drug repurposing: Primary screen for OHS-50 cells (AID 1347103). Further: potency means the concentration at half of the fitted maximal effect; nearly all actives have a fitted effect of over 40% in size. The method, boiled down: as §2
Experiment [13] can be described thus: qHTS of pediatric cancer cell lines to identify multiple opportunities for drug repurposing: Confirmatory screen for A673 cells (AID 1347110).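 Further: potency means the concentration at half of the fitted maximal effect; cells exposed to compound for 48 h before the viability read; nearly all actives have a fitted effect of over 65% in size.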 In a few lines: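 Cells plated at 500-1,000/well were treated five hours later with multi-point dilutions up to 46 µM final. After two days, CellTiter-Glo was added and luminescence read.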
Experiment [14] in a line: qHTS of pediatric cancer cell lines to identify multiple opportunities for drug repurposing: Confirmatory screen for SK-N-MC cells (AID 1347111).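 Further: potency means the concentration at half of the fitted maximal effect; cells exposed to compound for 48 h before the readout; nearly all actives have a fitted effect of over 70% in size.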 In a few lines:
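Metabolically active cells were quantified by ATP-dependent luminescence (CellTiter-Glo, 15 min at room temperature) following 48 h treatment. Cells had been plated at 500-1,000 per well and settled for 5 h beforehand.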

Experiment [15] in a line: qHTS of pediatric cancer cell lines to identify multiple opportunities for drug repurposing: Confirmatory screen for BT-12 cells (AID 1347112). Further: nearly all actives have a fitted effect of over 55% in size. Further: potency means the concentration at half of the fitted maximal effect. The method, boiled down: as §3
A short description of experiment [16]: qHTS of pediatric cancer cell lines to identify multiple opportunities for drug repurposing: Confirmatory screen for LAN-5 cells (AID 1347113). Further: nearly all actives have a fitted effect of over 65% in size. Further: potency means the concentration at half of the fitted maximal effect. In a few lines: as §3
Experiment [17] can be described thus: qHTS of pediatric cancer cell lines to identify multiple opportunities for drug repurposing: Confirmatory screen for DAOY cells (AID 1347114). In a few lines: (§4)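 Viability measured as metabolically active cells via CellTiter-Glo luminescence following 48 hours of compound exposure, 11-point dilutions in confirmatory testing. 500-1,000 cells/well plated 5 hours before dosing; controls were DMSO and 2.3 µM bortezomib.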

Experiment [18] can be described thus: qHTS of pediatric cancer cell lines to identify multiple opportunities for drug repurposing: Confirmatory screen for SJ-GBM2 cells (AID 1347116). Further: nearly all actives have a fitted effect of over 60% in size. Further: potency means the concentration at half of the fitted maximal effect. The method, boiled down: as §4
A short description of experiment [19]: qHTS of pediatric cancer cell lines to identify multiple opportunities for drug repurposing: Confirmatory screen for NB-EBc1 cells (AID 1347115).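 Further: cells exposed to compound for 48 h before the viability read; nearly all actives have a fitted effect of over 45% in size.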 Further: potency means the concentration at half of the fitted maximal effect. The method, boiled down: as §3
Experiment [20] in a line: qHTS of pediatric cancer cell lines to identify multiple opportunities for drug repurposing: Confirmatory screen for NB1643 cells (AID 1347109). Further: potency means the concentration at half of the fitted maximal effect; nearly all actives have a fitted effect of over 45% in size. The method, boiled down:
as §3

On to `CC1COC2(CCN(c3nc(=O)c4cc(C(F)(F)F)cc([N+](=O)[O-])c4s3)CC2)O1` (stereo not given), for which the Potency entry in [1], in experiment [2], in experiment [3], in experiment [4], in [5] and in experiment [6] was “inactive” each time. The Potency result in [7], in [8], in experiment [9], in experiment [10] and in [11] was “inactive” in each case.
For the molecule `CNC(=O)c1nn(C)c2c1C(C)(C)Cc1cnc(Nc3ccc(N4CCN(C)CC4)cc3)nc1-2`, the Potency in [1] was 2350 nM (active); in [2], 1710 nM (active); in experiment [3], 743 nM (active); in experiment [4], 662 nM (active); in [5], 6850 nM (active); in [6] it was 3320 nM (active). Besides, the Potency is 1530 nM (active) in experiment [12]; 3720 nM (active) in [7]; 11800 nM (active) in experiment [11]; 928 nM (active) in experiment [13]; 1170 nM (active) in experiment [14]; 9270 nM (active) in experiment [15]. Besides, the Potency was 1850 nM (active) in experiment [16], 9270 nM (active) in experiment [17] and 657 nM (active) in [18]. In addition, the Potency entry in [9] and in experiment [10] was “inactive” each time.
For the molecule `C=CCn1c(=O)c2cnc(Nc3ccc(N4CCN(C)CC4)cc3)nc2n1-c1cccc(C(C)(C)O)n1`, the Potency in experiment [1] was 1050 nM (active); in experiment [2] it was 681 nM (active); in experiment [3], 187 nM (active); in [4] it was 469 nM (active); in experiment [5] it was 7690 nM (active); in experiment [6], 7430 nM (active). For the same molecule, the Potency in [12] is 306 nM (active); in experiment [7], 418 nM (active); in [11] it was 469 nM (active); in experiment [13] it was 2610 nM (active); in experiment [15] it was 10400 nM (active); in [17], 1850 nM (active). In addition, the Potency in experiment [18] was 737 nM (active). Further, the Potency result in experiment [9] was “inactive”.
For the molecule `CCOc1cc2ncc(C#N)c(Nc3ccc(F)c(Cl)c3)c2cc1NC(=O)C=CCN(C)C`, the Potency in experiment [1] was 2960 nM (active); in experiment [2], 341 nM (active); in experiment [3], 1050 nM (active); in experiment [4], 4180 nM (active); in [5], 7690 nM (active); in experiment [6], 10500 nM (active). In addition, the Potency in experiment [12] was 137 nM (active); in experiment [7], 526 nM (active); in experiment [11] it was 1870 nM (active); in [14] it was 65.7 nM (active); in experiment [15], 208 nM (active). In addition, the Potency result in experiment [16], in experiment [19] and in [18] was “inactive” in each case.
For `CC(=O)SC[C@@H](C)C(=O)N1CCC[C@H]1C(=O)N[C@@H](Cc1ccccc1)C(=O)O`, the Potency entry in [1], in experiment [2], in experiment [3], in experiment [4], in experiment [5] and in experiment [6] was “inactive” in each case. The Potency result in experiment [7], in experiment [8], in [9], in experiment [10] and in experiment [11] was “inactive” each time.
As to `Nc1nc(-c2nn(Cc3ccccc3F)c3ncccc23)nc(N)c1N1CCOCC1`, the Potency entry in experiment [1], in [2], in experiment [3], in [4], in [5] and in experiment [6] was “inactive” in each case. Further, the Potency result in experiment [7], in [8], in experiment [9], in [10] and in experiment [11] was “inactive” throughout.
As to `CCS(=O)(=O)c1cccc(-c2cc(C(=O)NC3CCN(C)CC3)c(C)c3[nH]c4ncc(C)cc4c23)c1`, the Potency in experiment [1] is 935 nM (active); in [2], 6810 nM (active); in [3], 526 nM (active); in experiment [4], 118 nM (active); in experiment [5], 6110 nM (active); in [6] it was 1180 nM (active). The Potency in experiment [12] was 769 nM (active); in experiment [7] it was 2640 nM (active); in experiment [8], 14800 nM (active); in [11], 1320 nM (active); in experiment [20] it was 414 nM (active); in [14], 117 nM (active). Also, the Potency in [15] was 4650 nM (active); in [16], 1170 nM (active); in experiment [17], 16500 nM (active); in experiment [19], 16500 nM (active); in experiment [18] it was 5220 nM (active).
Turning to `Cc1cc(Nc2ncnc3ccc(-c4ccc(CNCCS(C)(=O)=O)o4)cc23)ccc1Oc1ccn2ncnc2c1`, the Potency in experiment [1] is 2090 nM (active); in [2] it was 21500 nM (active); in experiment [3], 16600 nM (active); in [4], 14800 nM (active); in experiment [5] it was 6850 nM (active); in experiment [6], 20900 nM (active). The Potency is 1220 nM (active) in experiment [12]; 16600 nM (active) in experiment [7]; 18700 nM (active) in [8]; 11800 nM (active) in experiment [11]; 20800 nM (active) in [14]; 20800 nM (active) in [16]. For the same molecule, the Potency in experiment [18] is 65.7 nM (active). Moreover, the Potency result in experiment [9] and in experiment [15] was “inactive” each time.
As to `CN(C)Cc1c(C(=O)NCCOc2ccc(C(=O)NO)cc2)oc2ccccc12`, the Potency in [1] was 2960 nM (active); in experiment [2], 2410 nM (active); in experiment [3], 935 nM (active); in [4], 469 nM (active); in [5], 3850 nM (active); in experiment [6], 590 nM (active). The Potency in [12] was 769 nM (active); in [7], 1870 nM (active); in experiment [8], 3720 nM (active); in [10], 4690 nM (active); in [11], 1480 nM (active); in experiment [20] it was 465 nM (active). For the same molecule, the Potency in experiment [13] was 1310 nM (active); in experiment [14] it was 585 nM (active); in [15] it was 8270 nM (active); in experiment [16] it was 928 nM (active); in experiment [17], 2610 nM (active); in [19] it was 1850 nM (active). In addition, in experiment [18], the Potency is 1470 nM (active).
On to `Nc1ccc(C(=O)c2cc3c(ccc4ccccc43)[nH]2)cc1`, for which the Potency in experiment [1] is 2350 nM (active); in experiment [2], 7640 nM (active); in experiment [3], 16600 nM (active); in experiment [4] it was 833 nM (active); in [5], 9680 nM (active); in [12] it was 10900 nM (active). The values for the Potency in [7] and in experiment [11] were 5900 nM (active) and 4690 nM (active), respectively. In addition, the Potency result in experiment [6], in experiment [9] and in experiment [10] was “inactive” each time.
For `O=C(NCCCNc1nc(Nc2cccc(NC(=O)N3CCCC3)c2)ncc1I)c1cccs1`, the Potency in experiment [1] was 3320 nM (active); in experiment [2], 17100 nM (active); in experiment [3], 11800 nM (active); in [4], 833 nM (active); in [5], 24300 nM (active); in experiment [6], 14800 nM (active). Also, the Potency in [12] was 24300 nM (active); in experiment [7], 16600 nM (active); in experiment [8] it was 3720 nM (active); in experiment [11], 18700 nM (active).
